Most compounds without a hit are left out; they make up all but 0.43% or so of the library.
aGlu spleen mod: qHTS Assay for Inhibitors and Activators of Human alpha-Glucosidase From Spleen Homogenate | human spleen homogenate, 4-MU-alpha-glucoside fluorescence | Potency, µM (doses to about 79.9 µM), actives largely listed as inhibitors | actives 0.006% (n = 240,000) | AID 2112, 2009
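Human spleen homogenate (1 ug) incubated with compounds and 1 mM 4-methylumbelliferyl-alpha-D-glucopyranoside in pH 5.0 citrate/phosphate buffer, 37 C, 40 min. Stopped at pH 10; 4-MU fluorescence (Ex 365/Em 440 nm); AC50 by Hill fit.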
N370S GC mod: qHTS Assay for Inhibitors and Activators of N370S glucocerebrosidase as a Potential Chaperone Treatment of Gaucher Disease. Lysosomal acid glucosylceramidase (Homo sapiens), P04062. N370S GC spleen homogenate, 4MU-glucoside fluorescence. Potency, µM (top dose mostly 59.4 µM), usual class: inhibitors. actives 0.092% (n = 330,000). AID 2101, 2009
GAA glycogen mod: qHTS Assay for Inhibitors and Activators of Human alpha-Glucosidase Cleavage of Glycogen; recombinant GAA, glycogen substrate, Amplex Red glucose oxidase fluorescence; Potency, µM (titrated, usually from 76.4 µM), most hits filed as inhibitors; AID 2100, 2009; Lysosomal alpha-glucosidase (Homo sapiens), P10253; actives 0.38% (n = 300,000);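 further: the screen sought inhibitors and activators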
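Natural-substrate format: glycogen cleavage by 4 nM human enzyme, glucose read by Amplex Red coupling (Ex 573, Em 610 nm). Normalized to enzyme and no-enzyme controls.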
GLA spleen mod: qHTS Assay for Inhibitors and Activators of Human alpha-Galactosidase From Spleen Homogenate; Alpha-galactosidase A (Homo sapiens), P06280; human spleen homogenate, 4MU-alpha-Gal fluorescence, 40 min; Potency, µM (highest dose often 80 µM), usual class: inhibitors; actives 0.008% (n = 240,000)
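Inhibition or activation of alpha-galactosidase in human spleen homogenate is scored by 4-MU fluorescence after 40 min at 37C, pH 5.0, with 1 mM substrate. AC50s come from concentration-response fitted to the Hill equation.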
GAA inhib: qHTS Assay for Inhibitors of Human alpha-Glucosidase as a Potential Chaperone Treatment of Pompe Disease; purified human GAA, 4-MU-alpha-glucoside fluorescence; Potency, µM (top dose mostly 76.9 µM), hits mostly inhibitors; actives 0.005% (n = 200,000); AID 1466, 2008
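Endpoint fluorogenic read: 20 min room-temperature reaction of 4 nM human alpha-glucosidase with 400 uM 4-methylumbelliferyl-alpha-D-pyranoside, pH 5.0, quenched with 1M NaOH/1M glycine pH 10. AC50 from Hill modeling.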
GLA inh pH 4.5: qHTS Assay for Inhibitors of Human alpha-Galactosidase at pH 4.5; Alpha-galactosidase A (Homo sapiens), P06280; purified enzyme, 4-MU-alpha-Gal fluorescence, pH 4.5; activity change, negative = inhibition, % at 105 µM; 230,000 tested, under 10 active
Target sequence (P06280 whole entry, looked up): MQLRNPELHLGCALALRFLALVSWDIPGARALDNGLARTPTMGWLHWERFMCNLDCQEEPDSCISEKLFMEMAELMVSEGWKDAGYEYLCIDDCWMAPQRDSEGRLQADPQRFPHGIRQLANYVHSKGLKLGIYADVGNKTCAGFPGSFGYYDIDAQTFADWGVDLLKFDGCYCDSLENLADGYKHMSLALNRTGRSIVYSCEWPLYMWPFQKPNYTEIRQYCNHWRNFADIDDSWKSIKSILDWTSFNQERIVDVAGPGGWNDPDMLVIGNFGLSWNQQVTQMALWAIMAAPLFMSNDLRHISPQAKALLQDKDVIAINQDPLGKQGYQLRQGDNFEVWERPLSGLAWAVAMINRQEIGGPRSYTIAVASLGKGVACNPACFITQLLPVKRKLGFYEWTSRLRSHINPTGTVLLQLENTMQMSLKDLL
Of the large screens only hits and unclear results are named; the others gave an inactive call. The call rests on the fitted dose curve; in most records, active means well fitted curve in the direction sought with a large enough effect; inconclusive means small, poorly fitted or top-dose-only effect, or another doubt; inactive means no such curve, though single readings can be large; an effect the other way counts as inactive or inconclusive.

COc1ccc(C(CNC(=O)c2ccc(NS(=O)(=O)c3ccc(F)c(C)c3)cc2)N2CCOCC2)cc1 (centres undefined)	N370S GC mod 14µM (no result: aGlu spleen mod, GAA glycogen mod, GLA spleen mod, GAA inhib, GLA inh pH 4.5)
Cc1cc(C)cc(N(CC(=O)Nc2ccc(C)cc2Cl)S(=O)(=O)c2c(C)[nH]c(=O)[nH]c2=O)c1	N370S GC mod 0.25µM (no result: aGlu spleen mod, GLA spleen mod, GAA inhib, GLA inh pH 4.5)
Cc1cccc(NC(=S)N(CCCN2CCOCC2)Cc2ccccn2)c1	N370S GC mod inconclusive
CC[C@H](NC(=O)[C@H](CCCN=C(N)N)NC(=O)[C@H](Cc1c[nH]c2ccccc12)NC(=O)[C@@H](N)CS)C(=O)N[C@@H](CCCN=C(N)N)C(=O)N[C@@H](Cc1ccc(O)cc1)C(N)=O	none (no result: GAA glycogen mod, GAA inhib, GLA inh pH 4.5)
O=C(NC(=S)N1CCN(c2ccc(O)cc2)CC1)c1cccs1	GAA glycogen mod 10µM (no result: GAA inhib)
COc1cccc([C@@H]2Oc3ccc(OC)cc3C[C@H]2OC(=O)Nc2cc(OC)c(OC)c(OC)c2)c1	none (no result: GAA glycogen mod, GAA inhib)
O=c1cc2c(=O)oc3cc(O)c(O)oc3c2c(O)c1O	GAA glycogen mod 8.91µM
COc1ccc2[nH]cc(CCNc3ccnc(-c4ccccc4C)n3)c2c1	N370S GC mod 14.1µM, GLA spleen mod 31.6µM (no result: GAA glycogen mod, GAA inhib, GLA inh pH 4.5)
Oc1ccc(-c2nc3ccccn3c2NCc2ccc3c(c2)OCO3)cc1	N370S GC mod inconclusive, GAA glycogen mod 35µM
CCCNC(=S)Nc1ccc(Nc2ccccc2)cc1	GAA glycogen mod 16µM
CCOc1ccc(NC(=O)C2CCC(CNS(=O)(=O)c3ccc(Br)s3)CC2)cc1 (centres undefined)	none (no result: aGlu spleen mod, N370S GC mod, GLA spleen mod, GAA inhib, GLA inh pH 4.5)
O=C(NCCc1cccs1)c1ccc(Cn2c(SCc3ccccc3)nc3cccnc32)cc1	none (no result: aGlu spleen mod, N370S GC mod, GLA spleen mod, GAA inhib, GLA inh pH 4.5)
Cc1ccc(Nc2cc(C)nc(-c3ccccc3O)n2)cc1	N370S GC mod inconclusive
CCOc1ccccc1-c1nnc2n1N=C(c1c(OC)cccc1OC)CS2	none (no result: GAA glycogen mod, GAA inhib, GLA inh pH 4.5)
Oc1ccc(Nc2ccnc3cc(Cl)ccc23)cc1	N370S GC mod inconclusive, GAA glycogen mod 13µM (no result: GAA inhib)
CC(C)NCC(O)Cn1c2c(c3ccccc31)CCc1c-2cnn1-c1ccccc1 (centres undefined)	GAA glycogen mod 31µM
Cc1ccc(O)c(Nc2c3ccccc3nc3ccccc23)c1	N370S GC mod inconclusive, GAA glycogen mod 11µM (no result: aGlu spleen mod, GLA spleen mod, GAA inhib, GLA inh pH 4.5)
Oc1ccc(/C=N/Nc2ncc(Br)cn2)c(O)c1	GAA glycogen mod 28.2µM
CCN(CC)c1cc(Cl)c2nonc2c1N	GAA glycogen mod inconclusive (no result: GAA inhib)
CC1(C)Cc2c(sc3ncn4c(=S)[nH]nc4c23)CO1	GAA glycogen mod 28µM
CCCCc1ccc(NC(=O)c2cc3c(=O)n4ccccc4nc3s2)cc1	none (no result: aGlu spleen mod, N370S GC mod, GLA spleen mod, GAA inhib, GLA inh pH 4.5)
O=C(O)[C@H]1O[C@@H](Oc2ccc3ccc(=O)oc3c2)[C@H](O)[C@@H](O)[C@@H]1O	none (no result: GAA glycogen mod, GAA inhib, GLA inh pH 4.5)
CC[C@H](C)[C@H](NC(=O)[C@@H]1CCCN1C(=O)[C@H](Cc1cnc[nH]1)NC(=O)[C@@H](NC(=O)[C@H](Cc1ccc(O)cc1)NC(=O)[C@@H](NC(=O)[C@H](CCCN=C(N)N)NC(=O)CNC)C(C)C)[C@@H](C)CC)C(=O)O	none (no result: GAA glycogen mod, GAA inhib, GLA inh pH 4.5)
COCCCNC(=S)NNC(=S)Nc1ccc(OC)cc1	GAA glycogen mod 4.5µM (no result: GAA inhib)
CCCCCCCC/C=C\CCCCCCCC(=O)NCCCC(=O)O	none (no result: GAA glycogen mod, GAA inhib)
COc1c(O)cc2c(=O)oc3c(OC)c(O)cc4c(=O)oc1c2c34	none (no result: GAA glycogen mod, GAA inhib)
Oc1ccccc1/C=N/Nc1nccnc1Cl	none
Cc1cc(=O)oc2cc(OCC(=O)NC(Cc3c[nH]c4ccc(O)cc34)C(=O)O)c(Cl)cc12 (centres undefined)	GAA glycogen mod 7.94µM (no result: aGlu spleen mod, GLA spleen mod, GAA inhib, GLA inh pH 4.5)
CCC1CN(S(=O)(=O)c2ccc3c(c2)NC(=O)CC(=O)N3)c2cc(Cl)ccc2O1 (centres undefined)	N370S GC mod 1.6µM (no result: aGlu spleen mod, GLA spleen mod, GAA inhib, GLA inh pH 4.5)
COc1ccc2[nH]c(C(=O)O)c(NS(=O)(=O)c3ccc(OC)c(OC)c3)c2c1	GAA glycogen mod 4µM
COc1ccc(CNc2ccnc(-c3ccccc3OC)n2)c(OC)c1	none (no result: GAA glycogen mod, GAA inhib, GLA inh pH 4.5)
COC(=O)C[C@H]1c2ccccc2C2=C(C[C@@H](C)[C@H]3C(=O)N(c4ccccc4)C(=O)[C@@H]23)N1C(=O)OC	none (no result: GAA glycogen mod, GAA inhib)
Cc1ccc(Cl)cc1N1CCN(S(=O)(=O)c2ccc3[nH]c(=O)ccc3c2)CC1	none (no result: aGlu spleen mod, GLA spleen mod, GAA inhib, GLA inh pH 4.5)
C/C(=N\Nc1ccc(C(=O)O)cc1)c1ccc2c(c1)Nc1ccccc1S2	GAA glycogen mod 11µM (no result: GAA inhib)
CC(=O)/C(=N/Nc1cccc(C)c1)N1CCOCC1	GAA glycogen mod 17.6µM
c1ccc(N2CCN(c3ncccn3)CC2)cc1	none
Cc1ccc(/C=N/c2sc3c(c2C#N)CCC3)o1	GAA glycogen mod 22µM
COc1ccc(NCCNc2ccc(OC)cc2)cc1	GAA glycogen mod 7.9µM
COc1cccc(-c2nc(NCc3ccc(OC)cc3OC)c3ccccc3n2)c1	N370S GC mod inconclusive (no result: GAA glycogen mod, GAA inhib, GLA inh pH 4.5)
CC(C)(C)NC(=S)Nc1ccc(Nc2ccccc2)cc1	aGlu spleen mod inconclusive, GAA glycogen mod 14µM
Oc1ccc(-c2nc3ccccn3c2NCc2ccco2)cc1	N370S GC mod inconclusive, GAA glycogen mod 14µM
COc1ccc(S(=O)(=O)Nc2c(C(=O)O)[nH]c3ccc(OC)cc23)cc1	GAA glycogen mod inconclusive (no result: aGlu spleen mod, GLA spleen mod, GAA inhib, GLA inh pH 4.5)
Cc1ccc(C)c(N2CCN(S(=O)(=O)c3ccc4[nH]c(=O)c(=O)[nH]c4c3)CC2)c1	N370S GC mod 12.6µM

Bioassay records from PubChem BioAssay.
